Screening data: PubChem BioAssay, National Center for Advancing Translational Sciences (NCATS)
BAZ2B block: inhibitors of human BAZ2B bromodomain; Q9UIF8; AlphaScreen BAZ2B-H3K14Ac peptide displacement; Potency, µM (doses to about 114 µM), usual class: inhibitors; hit rate 4.4% among 360,000; AID 504333; also: nearly all actives have a fitted effect of over 60% in size
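BAZ2B (50 nM) with biotin-H3(5-23)K14Ac peptide (50 nM) in PBS pH 7.4, 0.01% Tween-20, preformed 30 min, then compound 30 min at room temperature; top concentration 110uM. AlphaScreen streptavidin donor/nickel chelate acceptor beads (10 ug/mL final), 20 min dark, signal read.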
G9a inh: inhibitors of human histone lysine methyltransferase G9a; Q96KQ7; G9a H3K9 monomethylation, AlphaScreen, 2 h; Potency, µM (titrated, usually from 102 µM), most hits filed as inhibitors; hit rate 8.8% among 350,000; also: nearly all actives have a fitted effect of over 75% in size
Target sequence (Q96KQ7 913-1193 limits assumed): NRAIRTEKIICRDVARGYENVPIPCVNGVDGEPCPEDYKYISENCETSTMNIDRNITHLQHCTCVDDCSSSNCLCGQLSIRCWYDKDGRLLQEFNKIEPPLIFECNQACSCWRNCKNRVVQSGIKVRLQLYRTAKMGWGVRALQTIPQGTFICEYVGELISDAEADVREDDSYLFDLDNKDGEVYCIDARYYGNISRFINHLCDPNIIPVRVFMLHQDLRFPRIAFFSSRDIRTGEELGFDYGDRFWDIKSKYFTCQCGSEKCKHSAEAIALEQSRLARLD
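G9a (20 nM) was preincubated 15 min with compound, then reacted 2 h at room temperature with 500 nM biotin-H3K9 peptide and 20 µM SAM. Monomethyl-H3K9 detected by AlphaScreen using anti-H3K9me1 antibody.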
L3MBTL1 block: blocks human L3MBTL1 | Q9Y468 | AlphaScreen L3MBTL1–H3K9me1 peptide binding | Potency, µM (top dose mostly 57.1 µM), actives largely listed as inhibitors | hit rate 0.66% among 230,000; also: nearly all actives have a fitted effect of over 60% in size
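AlphaScreen assay: L3MBTL1 (50 nM final) was preincubated 30 min at room temperature with biotinylated H3(1-15)K9me1 peptide (75 nM final), then 30 min with library compounds; streptavidin donor and nickel chelate acceptor beads (10 ug/mL final) added, 30 min dark.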
JMJD2A Tudor: inhibitors of human JMJD2A Tudor domain. O75164. AlphaScreen JMJD2A-Tudor / H3K4me3 peptide binding. Potency, µM (titrated, usually from 114 µM), usual class: inhibitors. hit rate 4.4% among 390,000. AID 504339; also: nearly all actives have a fitted effect of over 50% in size
HP1b binding inh: HP1-beta chromodomain-methylated histone interaction inhibition; AlphaScreen HP1-beta / biotin-H3K9me3 peptide binding; Potency, µM (top dose mostly 114 µM), actives largely listed as inhibitors; hit rate 0.56% among 390,000; AID 540317; also: nearly all actives have a fitted effect of over 70% in size
Target sequence (P83916 whole entry, looked up): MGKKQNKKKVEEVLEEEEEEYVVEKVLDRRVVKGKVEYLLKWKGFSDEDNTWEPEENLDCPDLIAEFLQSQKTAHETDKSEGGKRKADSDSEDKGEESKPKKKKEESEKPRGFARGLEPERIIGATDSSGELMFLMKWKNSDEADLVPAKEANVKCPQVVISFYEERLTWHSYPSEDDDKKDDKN
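Compound inhibition of the preformed complex between 50 nM HP1-beta and 50 nM biotinylated H3K9me3 peptide was read by AlphaScreen. Buffer was PBS pH 7.4 with 0.01% Tween-20. Incubations ran 30 min at room temperature, with 10 ug/mL donor/acceptor beads.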
Of the large screens only hits and unclear results are named; the others gave an inactive call. Sampled rows, rich in hits. Any-hit rate of the full collection: about 11%. Calls follow the shape of the dose curve; as a rule, active = well fitted inhibition curve with a large enough effect; inconclusive = small, poorly fitted or top-dose-only effect; inactive = no such curve, though single readings can be large or run the other way.

Oc1ccccc1C=NCCN=Cc1ccccc1O	none
CCOc1ccc(CCNC(=O)CSc2nc3ccccc3nc2Cc2ccc(C)cc2)cc1OCC	G9a inh inconclusive (no result: L3MBTL1 block)
O=C(O)c1ccc(COc2ccccc2/C=C2\NC(=O)N(Cc3ccc(F)cc3)C2=O)cc1	G9a inh inconclusive
CCOC(=O)C1=C(CSc2nc(-c3ccccc3)ccc2C#N)OC(N)=C(C#N)C1c1ccc(OC)cc1 (stereo unspecified)	G9a inh 32µM
Cc1ccc2c(=O)cc(C(=O)Nc3c(C(=O)c4ccccc4)oc4ccccc34)oc2c1C	none (no result: L3MBTL1 block)
CCc1ccc(-n2c(C)cc(/C=N/NC(=O)c3ccncc3)c2C)cc1	BAZ2B block 40µM, JMJD2A Tudor inconclusive (no result: G9a inh)
O=C(Nc1ccncc1)C1C(=O)c2ccccc2N(Cc2ccccc2)C1=O (stereo unspecified)	none (no result: BAZ2B block, G9a inh, L3MBTL1 block)
Fc1ccc(N=c2ssnc2Cl)c(F)c1	BAZ2B block 50µM, G9a inh 1.6µM, JMJD2A Tudor 22µM, HP1b binding inh 5.6µM
CCOC(=O)/C(C#N)=C1\CCCN1CC(N)=S	G9a inh 18µM
O=c1[nH]c2cc3c(cc2cc1CN(Cc1cccnc1)Cc1nnnn1Cc1ccco1)OCCO3	BAZ2B block inconclusive, G9a inh inconclusive, JMJD2A Tudor inconclusive (no result: L3MBTL1 block)
Cc1ccc2nc(C)cc(C(=O)OCC(=O)c3ccc(Cl)c([N+](=O)[O-])c3)c2c1	BAZ2B block inconclusive, JMJD2A Tudor inconclusive (no result: G9a inh)
Cn1c(N)c(C(=O)COC(=O)c2ccccc2C(=O)c2ccc(Cl)c([N+](=O)[O-])c2)c(=O)n(C)c1=O	none (no result: BAZ2B block, G9a inh)
CCN(CC)c1ccc(CN(C(=O)c2cc(OC)c(OC)c(OC)c2)C2CCS(=O)(=O)C2)cc1 (stereo unspecified)	BAZ2B block inconclusive, G9a inh 35µM, JMJD2A Tudor inconclusive
COc1ccc(-c2nc3scc(CCNS(=O)(=O)c4cccs4)n3n2)cc1	none (no result: L3MBTL1 block)
COCCNC(=O)c1ccc(C)cc1C	none
Cc1ccc(S(=O)(=O)NN2C(=O)/C(=C/c3ccccn3)SC2=S)cc1	G9a inh 40µM
COC(=O)/C=C/C(=O)N1CCN(c2ccccc2C)CC1	none
COc1ccc(CCNC(=O)c2ccc(Cn3c(=O)c4ccccc4n(Cc4ccc(F)cc4Cl)c3=O)cc2)cc1OC	none (no result: L3MBTL1 block)
C(=N\N1CCN(C(c2ccccc2)c2ccccc2)CC1)/c1ccc2c(c1)OCO2	BAZ2B block inconclusive, G9a inh inconclusive, JMJD2A Tudor 22µM, HP1b binding inh inconclusive
Cc1ccccc1N(C)C(=O)c1noc2c1COc1ccccc1-2	none (no result: L3MBTL1 block)
O=C(NC(NNc1ccc([N+](=O)[O-])cc1)(C(F)(F)F)C(F)(F)F)c1ccc(F)cc1	BAZ2B block inconclusive, G9a inh 13µM, JMJD2A Tudor inconclusive, HP1b binding inh inconclusive
Nn1c(-c2ccccc2Cl)nnc1-c1ccccc1Cl	G9a inh 3.55µM
COC(=O)c1ccc([C@H]2Nc3ccc(S(=O)(=O)Nc4cccc(C)c4)cc3[C@H]3C=CC[C@H]32)cc1	BAZ2B block 40µM, G9a inh 4.5µM, JMJD2A Tudor 35µM (no result: L3MBTL1 block)
CCCC(c1nnnn1CCOC)N1CCN(c2nc3ccccc3s2)CC1 (stereo unspecified)	JMJD2A Tudor 12.6µM
COc1ccccc1-c1ccc(/C=C2/C=C(CC(C)C)OC2=O)o1	BAZ2B block 39.8µM, G9a inh 10µM, L3MBTL1 block inconclusive, JMJD2A Tudor inconclusive, HP1b binding inh inconclusive
CCOc1ccc(S(=O)(=O)NCc2ccc3c(c2)CCN3C(=O)c2ccc(C)cc2)cc1	none (no result: L3MBTL1 block)
COc1cc(-c2csc(N3CCOCC3)n2)cc(OC)c1OC	BAZ2B block inconclusive, G9a inh 56µM
COc1ccccc1NC(=O)CSc1nc(N)c(C#N)cc1C#N	BAZ2B block inconclusive, G9a inh 50µM
COc1cc(-c2nc3ccccn3c2/N=C/c2cc(OC)c(OC)c(OC)c2)ccc1O	JMJD2A Tudor 45µM (no result: BAZ2B block, G9a inh, L3MBTL1 block)
CSCC[C@H](NC(=O)[C@H](Cc1ccccc1)NC[C@@H](NC[C@@H](N)CS)C(C)C)C(=O)O	G9a inh 20µM (no result: BAZ2B block, L3MBTL1 block, JMJD2A Tudor, HP1b binding inh)
COc1cccc(/C=N/NC(=O)CNC(=O)c2ccc(S(=O)(=O)N3CCCC3)cc2)c1OC	none
O=C(/C=C/c1cccc([N+](=O)[O-])c1)N1CCN(Cc2ccc3c(c2)OCO3)CC1	G9a inh inconclusive
CCn1c(=O)n(CC)c2cc(N3CCCC3)c(NC(=O)c3cc(Cl)ccc3OC)cc21	BAZ2B block 25µM, G9a inh 40µM, JMJD2A Tudor 50µM, HP1b binding inh inconclusive (no result: L3MBTL1 block)
COC(=O)c1c(C)[nH]c(/C=N/Nc2ccccc2)c1C	BAZ2B block inconclusive, G9a inh 25µM, JMJD2A Tudor inconclusive
COc1ccc(Cl)cc1NC(=O)CCN1CCN(C)CC1	BAZ2B block inconclusive (no result: L3MBTL1 block)
CC(=O)NC1Sc2ccccc2N=C1c1ccccc1 (stereo unspecified)	G9a inh inconclusive, JMJD2A Tudor 50.1µM, HP1b binding inh inconclusive (no result: L3MBTL1 block)
